PubChem BioAssay (Tox21)
Where “and” joins values, the source holds several entries; their conditions need not be identical. Equal entries are not always repeated. The source holds several records for some structures; these can differ, active in one and inactive in another. Calls of active or inactive are those of the source. Unless noted, calls come from the whole dose curve; as a rule, active = well fitted curve in the direction sought with a large enough effect in the repeat runs; inconclusive = weak or mixed curves; inactive = no such curve, though single readings can be large; an effect the other way counts as inactive or inconclusive.

What was measured:
[1] = qHTS assay to identify small molecule antagonists of the thyroid receptor (TR) signaling pathway - cell viability counter screen (AID 743064); note: nearly all actives have a fitted effect of over 50% in size; note: potency is the fitted concentration of half-maximal effect
In short: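 Same-well viability check: GH3.TRE-Luc cells stimulated with 1 nM T3 alongside test compound for 23.5 h, followed by CellTiter-Fluor fluorescence.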

[2] = qHTS assay to identify small molecule antagonists of the estrogen receptor alpha (ER-alpha) signaling pathway - cell viability counter screen (AID 743074; calls by dose curve; note: nearly all actives have a fitted effect of over 45% in size; note: potency is the fitted concentration of half-maximal effect)
[3] = biological target: Estrogen receptor (Homo sapiens) (UniProt P03372); test: qHTS assay to identify small molecule agonists of the estrogen receptor alpha (ER-alpha) signaling pathway (AID 743075; calls by dose curve)
Sequence of Estrogen receptor (Homo sapiens) (P03372 whole entry, looked up): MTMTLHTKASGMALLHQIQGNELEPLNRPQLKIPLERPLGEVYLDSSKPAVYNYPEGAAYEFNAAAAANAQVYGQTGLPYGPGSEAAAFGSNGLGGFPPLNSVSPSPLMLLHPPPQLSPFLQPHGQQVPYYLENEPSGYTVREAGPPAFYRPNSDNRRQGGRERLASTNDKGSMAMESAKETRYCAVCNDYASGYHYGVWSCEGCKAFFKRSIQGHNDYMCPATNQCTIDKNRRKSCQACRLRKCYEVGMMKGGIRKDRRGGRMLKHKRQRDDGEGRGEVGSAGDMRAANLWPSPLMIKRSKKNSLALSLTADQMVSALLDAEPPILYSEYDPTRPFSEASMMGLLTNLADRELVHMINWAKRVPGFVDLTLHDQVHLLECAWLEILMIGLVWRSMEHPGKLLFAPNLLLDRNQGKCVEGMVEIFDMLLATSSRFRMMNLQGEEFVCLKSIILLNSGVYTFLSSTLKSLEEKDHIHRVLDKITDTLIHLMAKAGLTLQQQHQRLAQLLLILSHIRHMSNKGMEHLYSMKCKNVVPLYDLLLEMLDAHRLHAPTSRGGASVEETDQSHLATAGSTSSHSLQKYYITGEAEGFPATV

[4] = biological target: Estrogen receptor (Homo sapiens) (UniProt P03372); test: qHTS assay to identify small molecule agonists of the estrogen receptor alpha (ER-alpha) signaling pathway using the BG1 cell line (AID 743079); note: nearly all actives have a fitted effect of over 20% in size; note: potency is the fitted concentration of half-maximal effect
[5] = qHTS assay to identify small molecule antagonists of the estrogen receptor alpha (ER-alpha) signaling pathway using the BG1 cell line - cell viability counter screen (AID 743081);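 note: compound given together with 17beta-estradiol as the ER stimulus; nearly all actives have a fitted effect of over 45% in size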; note: potency is the fitted concentration of half-maximal effect
Aromatase (Homo sapiens) = Aromatase (Homo sapiens) (UniProt P11511); test: qHTS assay to identify aromatase inhibitors (AID 743083); note: nearly all actives have a fitted effect of over 55% in size; note: potency is the fitted concentration of half-maximal effect
Sequence of Aromatase (Homo sapiens) (P11511 whole entry, looked up): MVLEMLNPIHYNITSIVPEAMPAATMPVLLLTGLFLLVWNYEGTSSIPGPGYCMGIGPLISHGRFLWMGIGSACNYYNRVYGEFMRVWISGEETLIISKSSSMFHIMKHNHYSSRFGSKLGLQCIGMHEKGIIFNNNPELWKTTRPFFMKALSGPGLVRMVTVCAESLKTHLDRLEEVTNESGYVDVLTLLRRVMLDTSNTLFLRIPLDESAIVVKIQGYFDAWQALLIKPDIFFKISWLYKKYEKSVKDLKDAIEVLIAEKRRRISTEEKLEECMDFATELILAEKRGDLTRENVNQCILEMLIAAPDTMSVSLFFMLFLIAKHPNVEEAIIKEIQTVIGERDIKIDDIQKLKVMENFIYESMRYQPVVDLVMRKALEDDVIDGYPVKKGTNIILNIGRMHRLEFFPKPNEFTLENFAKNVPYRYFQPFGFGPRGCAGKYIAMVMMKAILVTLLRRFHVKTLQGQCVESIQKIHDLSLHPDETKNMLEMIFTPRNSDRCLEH

[6] = qHTS assay to identify aromatase inhibitors - cell viability counter screen (AID 743084);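 note: cells stimulated with testosterone during compound exposure; nearly all actives have a fitted effect of over 55% in size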; note: potency is the fitted concentration of half-maximal effect
[7] = biological target: Aryl hydrocarbon receptor (Homo sapiens) (UniProt P35869); test: qHTS assay to identify small molecule that activate the aryl hydrocarbon receptor (AhR) signaling pathway (AID 743085); note: nearly all actives have a fitted effect of over 15% in size; note: potency is the fitted concentration of half-maximal effect;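 for activation: HG2L7.5c1 human HepG2 liver cells with stably integrated DRE-driven firefly reporter; series mostly up to about 70 µM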
Sequence of Aryl hydrocarbon receptor (Homo sapiens) (P35869 whole entry, looked up): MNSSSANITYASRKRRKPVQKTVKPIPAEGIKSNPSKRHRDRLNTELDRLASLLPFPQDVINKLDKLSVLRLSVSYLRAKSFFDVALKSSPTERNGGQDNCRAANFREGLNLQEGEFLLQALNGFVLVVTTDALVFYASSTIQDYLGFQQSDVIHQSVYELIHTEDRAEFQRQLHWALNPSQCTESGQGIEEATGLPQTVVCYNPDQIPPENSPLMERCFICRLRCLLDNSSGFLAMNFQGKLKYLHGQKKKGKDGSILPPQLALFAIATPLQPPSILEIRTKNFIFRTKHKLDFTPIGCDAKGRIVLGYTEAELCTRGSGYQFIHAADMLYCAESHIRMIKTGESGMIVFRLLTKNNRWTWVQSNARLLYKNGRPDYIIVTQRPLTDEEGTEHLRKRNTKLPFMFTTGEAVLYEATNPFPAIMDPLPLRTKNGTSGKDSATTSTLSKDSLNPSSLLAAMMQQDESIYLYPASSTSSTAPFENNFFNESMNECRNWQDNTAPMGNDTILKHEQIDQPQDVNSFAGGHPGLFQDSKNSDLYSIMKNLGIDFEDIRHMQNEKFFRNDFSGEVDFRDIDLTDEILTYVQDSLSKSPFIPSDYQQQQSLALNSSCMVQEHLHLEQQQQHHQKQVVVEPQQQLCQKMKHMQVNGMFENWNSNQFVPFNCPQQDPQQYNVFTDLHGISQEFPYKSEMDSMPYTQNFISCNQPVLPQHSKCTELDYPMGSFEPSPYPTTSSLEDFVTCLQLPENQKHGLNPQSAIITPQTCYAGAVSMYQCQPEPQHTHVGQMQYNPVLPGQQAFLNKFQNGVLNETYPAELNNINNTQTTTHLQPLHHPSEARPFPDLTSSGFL
In short: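 Reporter assay in engineered HepG2 line HG2L7.5c1, whose plasmid carries twenty dioxin responsive elements upstream of firefly luciferase. Treatment lasted 24 h at 37C; ONE-Glo luminescence gauged induction.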

[8] = qHTS assay to identify small molecule that activate the aryl hydrocarbon receptor (AhR) signaling pathway - cell viability counter screen (AID 743086); note: nearly all actives have a fitted effect of over 45% in size; note: potency is the fitted concentration of half-maximal effect
In short: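 HepG2-AhR-luc (HG2L7.5c1) cells, 4000/well, were preincubated 5 h at 37C, exposed to compound in qHTS format for 24 hr at 37C, then given CellTiter-Fluor for 30 min; viability was read as fluorescence in the reporter wells.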

[9] = biological target: Peroxisome proliferator-activated receptor gamma (Homo sapiens) (UniProt P37231); test: qHTS assay to identify small molecule agonists of the peroxisome proliferator-activated receptor gamma (PPARg) signaling pathway (AID 743094; active = well fitted activation curve with a large enough effect in the signal ratio in the repeat runs, not every such curve was filed as active; inconclusive = weak or mixed curves, or effect the other way; inactive = no such curve, though single readings can be large or run the other way; the % refers to the signal ratio; note: potency is the fitted concentration of half-maximal effect)
Sequence of Peroxisome proliferator-activated receptor gamma (Homo sapiens) (P37231 whole entry, looked up): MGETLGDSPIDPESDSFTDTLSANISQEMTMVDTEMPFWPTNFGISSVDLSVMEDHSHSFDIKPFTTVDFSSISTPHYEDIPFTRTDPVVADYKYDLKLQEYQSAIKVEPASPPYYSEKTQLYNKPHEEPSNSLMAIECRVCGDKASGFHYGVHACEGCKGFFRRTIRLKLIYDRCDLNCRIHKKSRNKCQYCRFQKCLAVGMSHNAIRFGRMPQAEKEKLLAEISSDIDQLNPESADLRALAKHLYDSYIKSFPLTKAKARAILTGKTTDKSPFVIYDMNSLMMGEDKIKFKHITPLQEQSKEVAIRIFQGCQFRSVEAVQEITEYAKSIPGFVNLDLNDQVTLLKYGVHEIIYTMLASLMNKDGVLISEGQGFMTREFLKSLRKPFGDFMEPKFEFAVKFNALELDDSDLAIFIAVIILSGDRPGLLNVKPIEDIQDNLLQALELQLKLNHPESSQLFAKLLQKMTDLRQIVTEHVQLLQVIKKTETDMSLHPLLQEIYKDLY
In short: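 GeneBLAzer PPARg UAS-bla HEK293H cells were plated, rested 5 h, then exposed to compounds for 17 h at 37C. Beta-lactamase activity was read by LiveBLAzer B/G FRET substrate fluorescence after 1 h at room temperature.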

[10] = biological target: Peroxisome proliferator-activated receptor gamma (Homo sapiens) (UniProt P37231); test: qHTS assay to identify small molecule antagonists of the peroxisome proliferator-activated receptor gamma (PPARg) signaling pathway (AID 743191; calls by dose curve; note: nearly all actives have a fitted effect of over 30% in size; note: potency is the fitted concentration of half-maximal effect)
In short: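 GeneBLAzer PPARg UAS-bla HEK293H cells carrying a UAS-driven beta-lactamase reporter were plated at 3000 cells/well, preincubated 5 h at 37C, then given compound for 17 h at 37C; LiveBLAzer B/G FRET substrate was read after 1 h at room temperature.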

[11] = qHTS assay for small molecule activators of the heat shock response signaling pathway - cell viability counter screen (AID 743209); note: nearly all actives have a fitted effect of over 50% in size
In short: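 HSE-bla HeLa cells plated overnight, then exposed to Tox21 compounds (23 nL in DMSO) for 5 h at 37 C. After the bla reporter read, CellTiter-Glo was added in the same wells and luminescence read after 30 min at room temperature.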

[12] = qHTS assay for small molecule activators of the heat shock response signaling pathway (AID 743210; active = well fitted activation curve with a large enough effect in the signal ratio in the repeat runs, with a control signal flat, not every such curve was filed as active; inconclusive = weak or mixed curves; the % refers to the signal ratio; note: series mostly up to about 63 µM)
In short: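 HSE-bla HeLa cells (beta-lactamase reporter under heat shock response elements) were exposed to compounds for 5 h at 37 C, then loaded with LiveBLAzer B/G FRET substrate for 2.5 h at room temperature before fluorescence reading.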

[13] = test system: thyroid hormone receptor (rat, GH3 cells); test: qHTS assay to identify small molecule agonists of the thyroid receptor (TR) signaling pathway (AID 743066; calls by dose curve)
[14] = qHTS assay to identify small molecule antagonists of the peroxisome proliferator-activated receptor gamma (PPARg) signaling pathway - cell viability counter screen (AID 743194); note: nearly all actives have a fitted effect of over 55% in size
In short: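 PPARg-UAS-bla HEK293H cells were plated, rested 5 h at 37 C, then treated with compounds plus rosiglitazone (50 nM final) for 17 h at 37 C; viability was then read by CellTiter-Glo luminescence after 30 min at room temperature.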

[15] = qHTS assay for small molecule agonists of the antioxidant response element (ARE) signaling pathway (AID 743202; active = well fitted activation curve with a large enough effect in the signal ratio in the repeat runs, not every such curve was filed as active; inconclusive = weak or mixed curves, or effect the other way; inactive = no such curve, though single readings can be large or run the other way; the % refers to the signal ratio; note: potency is the fitted concentration of half-maximal effect)
In short: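 Read-out: LiveBLAzer B/G FRET substrate fluorescence after 2 h at room temperature, following 16 h compound treatment at 37 C of HepG2 cells carrying an ARE-driven beta-lactamase reporter.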

[16] = qHTS assay for small molecule agonists of the antioxidant response element (ARE) signaling pathway - cell viability counter screen (AID 743203; calls by dose curve; note: nearly all actives have a fitted effect of over 55% in size; note: potency is the fitted concentration of half-maximal effect)
In short: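 ARE-bla HepG2 cells were plated, rested 5 h at 37C/5% CO2, then exposed to compounds in DMSO for 16 h. Viability was read as CellTiter-Glo luminescence after 30 min at room temperature, in the same wells as the ARE screen.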

[17] = biological target: Estrogen receptor (Homo sapiens) (UniProt P03372); test: qHTS assay to identify small molecule antagonists of the estrogen receptor alpha (ER-alpha) signaling pathway (AID 743069; active = well fitted curve in the direction sought with a large enough effect in the signal ratio in the repeat runs, not every such curve was filed as active; inconclusive = weak or mixed curves, or effect the other way; inactive = no such curve, though single readings can be large or run the other way; the % refers to the signal ratio; note: potency is the fitted concentration of half-maximal effect)
In short: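 HEK293 cells stably carrying an ER-alpha-UAS-bla beta-lactamase reporter were pre-cultured overnight in 2% charcoal-stripped FBS medium. Test compounds in DMSO were added together with 17beta-estradiol for 18 hr at 37C. Read-out was fluorescence after 2 hr with LiveBLAzer B/G FRET substrate at room temperature.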

[18] = qHTS assay to identify small molecule antagonists of the thyroid receptor (TR) signaling pathway (AID 743065)
In short: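 GH3.TRE-Luc rat pituitary cells carrying two TR response elements driving luciferase were plated for 4 h, given compound plus 1 nM T3 (final), and incubated 23.5 h at 37 C. ONE-Glo luminescence measured reporter inhibition; CellTiter-Fluor fluorescence tracked cytotoxicity.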

[19] = qHTS assay to identify small molecule antagonists of the estrogen receptor alpha (ER-alpha) signaling pathway using the BG1 cell line (AID 743080; calls by dose curve;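 note: BG1 cells stimulated with 17beta-estradiol alongside compound; nearly all actives have a fitted effect of over 25% in size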; note: potency is the fitted concentration of half-maximal effect)
In short: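 Luminescence from a 4×ERE-luciferase reporter in BG1-Luc-4E2 cells served as read-out. Cells, pre-cultured 5 days in stripped-serum phenol-red-free medium, were exposed to compound with 17beta-estradiol co-stimulation for 21.5 h at 37 C.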

Measured: Potency

CNCCCC12CCC(c3ccccc31)c1ccccc12
inactive and 30.6 µM (active): Aromatase (Homo sapiens)
inactive: [3] | [4] | [5] | [7] | [9] | [11] | [12]
active: [1] 11.9 µM and 4.86 µM | [10] 13.3 µM
inactive and 54.5 µM (active): [6]
inactive and 61.1 µM (active): [8]
inactive and 49 µM (active): [2]

O=C(c1ccccc1)c1ccccc1O
inactive and 27.3 µM (active): Aromatase (Homo sapiens)
not listed: [3] | [4] | [7] | [8] | [17] | [18] | [19]
inactive: all other assays above

CN(C)CCC=C1c2ccccc2CCc2ccccc21
active: [1] 23.7 µM and 5.45 µM and 24.3 µM | [17] 54.9 µM [inconclusive]
inactive: [13] | [3] | [4] | [5] | Aromatase (Homo sapiens) | [6] | [7] | [16] | [11] | [12]

CN(C)c1nc(N(C)C)nc(N(C)C)n1
inactive: [1] | [2] | [5] | [14] | [15] | [11] | [12]

O=C(/C=C/C=C/c1ccc2c(c1)OCO2)N1CCCCC1
active: [4] 1.37 µM and 3.86 µM | [7] 612 nM and 2.17 µM
not listed: [8] | [9] | [10] | [14] | [15] | [18] | [19]
inactive: all other assays above

O=[N+]([O-])c1ccc2c(c1)Cc1ccccc1-2
inactive and 61.1 µM (active): [7]
active: [4] 13.7 µM | [15] 61.1 µM
not listed: [1] | [16]
inactive: all other assays above

c1ccc2cc(Nc3ccc(Nc4ccc5ccccc5c4)cc3)ccc2c1
inactive: [1] | [13] | [2] | [5] | Aromatase (Homo sapiens) | [6] | [8] | [15] | [11] | [12]
active: [7] 30.8 µM and 30.6 µM | [9] 22 µM

CCOCCOCCO
not listed: [3] | [4] | [10] | [14] | [17] | [18] | [19]
inactive: all other assays above

Nc1ccc(Cl)cc1Cl
not listed: [1] | [10]
inactive: all other assays above

O=C(c1ccc(OCCN2CCCCC2)cc1)c1c(-c2ccc(O)cc2)sc2cc(O)ccc12
active: [1] 6.68 µM and 4.33 µM and 6.11 µM | [2] 23.9 µM and 49 µM and 54.9 µM | [5] 8.41 µM and 10.9 µM and 13.7 µM | Aromatase (Homo sapiens) 11.9 nM and 3.9 nM and 4.3 nM | [6] 29.8 µM and 34.4 µM | [8] 21.1 µM and 21.7 µM and 19.3 µM | [16] 61.2 µM and 17.2 µM and 29.8 µM
inactive: [13] | [7] | [11] | [12]

CC(C(=O)O)c1cccc(C(=O)c2ccccc2)c1 (configuration not stated)
not listed: [1] | [8] | [14] | [16]
inactive: all other assays above

C[C@]12CC[C@H]3[C@@H](CCC4=CC(=O)CC[C@@]43C)[C@@H]1CC[C@@H]2C(=O)CO
active: [4] 7.7 µM
not listed: [10] | [14] | [15] | [16] | [17] | [18]
inactive: all other assays above

COC(=O)Nc1nc2ccc(S(=O)c3ccccc3)cc2[nH]1 (configuration not stated)
active: [19] 12.2 µM | [7] 3.76 µM and 3.06 µM
not listed: [10] | [17] | [18]
inactive: all other assays above
